LT uptake inh – blocks cellular internalization of anthrax lethal toxin; actives 0.67% (n = 70,000); Potency, µM (series often up to 40 µM), hits mostly inhibitors; Cells, anthrax lethal toxin internalization, FRET ratio (460/530); AID 912; also: nearly all actives have a fitted effect of over 50% in size
AmpC det inh – AmpC beta-lactamase inhibition, detergent assay | P00811 | purified AmpC, nitrocefin hydrolysis with detergent | Potency, µM (top dose mostly 28.7 µM) | actives 0.09% (n = 71,000) | AID 584; active = well fitted curve in the direction sought with a large enough effect; inconclusive = small, poorly fitted or top-dose-only effect
Target sequence (P00811 whole entry, looked up): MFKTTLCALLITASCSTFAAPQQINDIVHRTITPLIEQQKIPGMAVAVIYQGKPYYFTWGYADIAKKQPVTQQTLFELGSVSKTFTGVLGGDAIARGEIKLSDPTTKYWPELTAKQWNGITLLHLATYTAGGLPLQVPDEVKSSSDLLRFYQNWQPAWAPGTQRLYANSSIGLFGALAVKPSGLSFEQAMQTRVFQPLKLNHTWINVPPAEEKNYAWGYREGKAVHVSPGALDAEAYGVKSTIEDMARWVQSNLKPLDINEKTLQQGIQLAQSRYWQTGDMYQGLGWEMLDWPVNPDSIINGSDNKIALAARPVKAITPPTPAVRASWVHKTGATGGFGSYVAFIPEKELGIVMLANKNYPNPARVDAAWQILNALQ
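E. coli AmpC (5.3 nM) in 20 mM phosphate pH 7.0 with 0.01% Triton X-100, preincubated 15 min RT with compound; nitrocefin (2 uL of 800 uM stock) hydrolysis followed by 480 nm absorbance every 20 s over 4 min.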
Prx2 Sm inh – Schistosoma mansoni Prx2 inhibition. S. mansoni Prx2 activity coupled to TGR/GSH (TGR is thioredoxin glutathione reductase), NADPH fluorescence loss, qHTS. actives 0.07% (n = 65,000). Potency, µM
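Coupled assay in which S. mansoni TGR passes NADPH reducing equivalents via glutathione to Prx2, which reduces H2O2. Compounds were preincubated 15 min at room temperature with 25 nM TGR/50 nM Prx2 mix. Kinetic NADPH fluorescence loss (ex 365/em 450 nm) was monitored.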
AmpC inh no det – blocks E. coli AmpC beta-lactamase in absence of detergent. P00811. AmpC nitrocefin hydrolysis, absorbance 480 nm, no detergent. Potency, µM (top dose mostly 28.7 µM). actives 1.8% (n = 71,000). AID 585
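AmpC, 20 mM phosphate pH 7.0; 15 min cpd preinc, RT; start with nitrocefin (800 uM stock); A480 kinetic read, 20 s intervals, 4 min. No-enzyme wells = negative control.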
Of the large screens only hits and unclear results are named; the others gave an inactive call; ! = a repeat was not active; [ ] = dose if it differs, or a comment. A selection: hits, their analogues and other compounds. The true share with any hit is near 2.6%. Unless noted, calls follow the shape of the full dose curve.

O=S(=O)(c1ccccc1)c1nc(-c2ccco2)oc1NCCCN1CCOCC1	none
CC1CN(c2c3c(nc4ncnn24)CCCC3)CC(C)O1 (stereo not drawn)	none
c1cc(CN2CCCCC2)cc(OCCCNc2nc3ccccc3s2)c1	LT uptake inh 25.1µM!
Cc1ccc(C(=N)c2ccccc2Cc2cccc3ccccc23)c2ccccc12	LT uptake inh 2.5µM
Cc1nn(-c2nc3ccccc3s2)c(N)c1-c1ccccc1	LT uptake inh 12.6µM
Cc1n[nH]c(C)c1S(=O)(=O)N1CCN(c2ccccn2)CC1	none
Clc1ccc(-c2noc(CN3CCCCC3)n2)cc1	none
CCOC(=O)C1CCN(c2c(N3CCCC(C(=O)OCC)C3)c(=O)c2=O)CC1 (stereo not drawn)	LT uptake inh inconclusive
CCOc1ccccc1NC(=O)CCC(=O)Nc1ccc2nc(N3CCN(C)CC3)cc(C)c2c1	LT uptake inh 13µM
CCCS(=O)(=O)N1CCCC(C(=O)NCCCN2CCN(c3ccccc3F)CC2)C1 (stereo not drawn)	none
Cc1cnc(C(=O)Nc2nnc(C(C)C)s2)cn1	none
CCOc1ccc(-n2c(Cc3cc(=O)[nH]c(=O)[nH]3)nnc2SCC(=O)NC2CCCC2)cc1	AmpC inh no det inconclusive
O=C(c1ccc(NC2=NC3CS(=O)(=O)CC3S2)cc1)N1CCN(C(=O)c2ccco2)CC1 (stereo not drawn)	AmpC inh no det 3.98µM[single pt active]
Cc1ccc2c(c1)-c1c(cnn1CC(=O)Nc1ccccc1N1CCN(C)CC1)CO2	LT uptake inh 5µM
COc1cc(OC)c(C2CC(=O)N3CN(C)CSC3=C2C#N)cc1OC (stereo not drawn)	AmpC inh no det 4µM[single pt active]
N#Cc1cc2ccccc2nc1SCC(=O)Nc1ccc(S(=O)(=O)N2CCCC2)cc1	AmpC inh no det 5.01µM
O=C(NCCN1CCC(Cc2ccccc2)CC1)C1CCCN(S(=O)(=O)c2cnc[nH]2)C1 (stereo not drawn)	AmpC inh no det 4µM[single pt active]
CCC(C)NC(=O)CS(=O)Cc1nc(-c2ccccc2C)oc1C (stereo not drawn)	AmpC inh no det 3.98µM[single pt active]
CC(=O)N[C@H](c1ccccc1)[C@@]1(C)C[C@@H]1[C@@H](C)C(=O)Nc1ccc2ccccc2c1	LT uptake inh inconclusive
Cc1ccn2cc(C(=O)Nc3ccccc3N3CCOCC3)nc2c1	LT uptake inh inconclusive
CC(C)(C)NC(=O)C(Cc1ccccc1)NS(=O)(=O)c1ccc2c(c1)CCC(=O)N2 (stereo not drawn)	none
CCC(C)[C@@H](C(=O)Nc1ccc(OC)c(OC)c1)N1Cc2ccccc2C1=O (stereo partly drawn)	AmpC inh no det 3.98µM[single pt active]
CO[C@@H]1CC[C@@]2(C)[C@@H](CC[C@@]3(C)[C@H]2CC=C2[C@H]4CC(C)(C)[C@H](O)[C@@H](OC(C)=O)[C@]4(CO)[C@H](O)C[C@]23C)[C@@]1(C)CO (tested in a mixture with another compound)	none
CN(C)c1ccc(-c2nc(Nc3ccncc3)c3ccccc3n2)cc1	LT uptake inh 12.6µM
O=C(CCN1C(=O)C2C3C=CC(C3)C2C1=O)Nc1nccs1 (stereo not drawn)	none
COC(=O)C1=C(C)Nc2ccc(C)cc2S1	AmpC inh no det 3.98µM[single pt active]
COc1ccc(N2CCN(CCCNC(=O)C3CCCN(S(=O)(=O)c4cnc[nH]4)C3)CC2)cc1 (stereo not drawn)	LT uptake inh inconclusive, AmpC inh no det 4µM[single pt active]
CCOC(=O)C1CCCN(CCC(=O)Nc2cccc(F)c2)C1 (stereo not drawn)	none
CC(=O)NCCc1c[nH]c2ccccc12	none
Cc1ccc(Cn2ccc(NC(=O)c3cc(CC(C)C)on3)n2)cc1	LT uptake inh inconclusive, AmpC inh no det 3.98µM[single pt active]
COC(=O)c1ccc(OCC(O)CN2CCC(C)CC2)cc1 (stereo not drawn)	none
CCOc1ccc(N(CC(=O)N2CC=C(c3ccccc3)CC2)S(=O)(=O)c2c(C)noc2C)cc1	LT uptake inh inconclusive, AmpC inh no det 3.98µM[single pt active]
Cc1cccc(OCC(=O)NCc2ccncc2)c1C	AmpC inh no det 3.2µM[single pt active]
Cc1cc(N2CCN(C)CC2)nc2ccc(NC(=O)c3ccc4c(c3)OCO4)cc12	LT uptake inh inconclusive
CC(C)c1ccc(Cn2ccc3c4c(N)nc(NC5CC5)nc4ccc32)cc1	LT uptake inh 25µM
Nc1ccc2cc3ccccc3cc2c1	LT uptake inh inconclusive, AmpC inh no det 2.51µM (no result: Prx2 Sm inh)
CCN1CCCC1CNC(=O)C1CCN(Cc2nc(-c3cccc(Br)c3)oc2C)CC1 (stereo not drawn)	LT uptake inh 6.31µM
Cc1ccc(NC(=O)C2CCCN2S(=O)(=O)c2ccc3c(c2)CCC(=O)N3)cc1Cl (stereo not drawn)	AmpC inh no det 3.98µM[single pt active]
CC(C)(C)c1ccccc1OCC(=O)Nc1ncn[nH]1	LT uptake inh inconclusive
COc1cc(OC)cc(OCC(O)Cn2ccnc2C)c1 (stereo not drawn)	none
CS(=O)(=O)N1CCN(C(=O)c2ccc(-c3ccccc3)cc2)CC1	none (no result: Prx2 Sm inh)
Cc1csc(NC(=O)CCCSc2nc3ccccc3s2)n1	none
CCCCSCCCNC(=O)CS(=O)Cc1nc(-c2cccc(C)c2)oc1C (stereo not drawn)	none
CC(C)CNc1oc(-c2ccc(F)cc2)nc1C#N	LT uptake inh inconclusive, AmpC inh no det 4µM[single pt active]
CN1CCC(=C2c3ccccc3C=Cc3ccccc32)CC1	LT uptake inh 7.9µM
CSCCC(NS(=O)(=O)c1ccc(Cl)cc1)C(=O)OCC(=O)N1CCOCC1 (stereo not drawn)	none
Cc1cnc(NC(=O)CCCSc2nc3ccccc3s2)s1	AmpC inh no det 13µM
CC1=C(C(=O)NC(C)C)C2(CCC(C)CC2)OC1=O (stereo not drawn)	AmpC inh no det 4µM[single pt active]
Cc1ccc(S(=O)(=O)N2CCN(C(=O)CSc3nc4ccccc4c(=O)[nH]3)CC2)cc1	none
COCCNC(=O)c1cc2c(=O)n(C)c3ccccc3c2n1C	AmpC inh no det 3.98µM[single pt active]
O=C(c1cccs1)N(Cc1ccco1)C1CCS(=O)(=O)C1 (stereo not drawn)	none
CCOC(=O)C1=C(C)N(C)C(=O)NC1c1ccccc1OC (stereo not drawn)	none (no result: Prx2 Sm inh)
CCc1cc2c(=O)c(Oc3ccccc3)c(C)oc2cc1O	none
Cc1cccc(C)c1OCC(O)Cn1ccnc1C (stereo not drawn)	AmpC inh no det 4µM[single pt active]
O=c1cc(-c2ccccc2Cl)c2c([nH]1)CCC2	AmpC inh no det 4µM[single pt active]
Oc1ccc(Cl)cc1Cc1cc(Cl)ccc1O	LT uptake inh 15.8µM, AmpC inh no det inconclusive (no result: Prx2 Sm inh)
O=C(C1CCN(S(=O)(=O)c2cccc3cccnc23)CC1)N1CC=C(c2ccccc2)CC1	LT uptake inh 12.6µM
Cc1ccc(Nc2nc(C)c(CCC(C)C)c(=O)[nH]2)cc1	none
Cc1ccc(Cl)cc1N1CCN(C(=O)COc2ccc(S(=O)(=O)NC(C)C)cc2)CC1	LT uptake inh inconclusive
CC(C)CCOc1cccc(C2c3c(oc4ccccc4c3=O)C(=O)N2CCCN2CCOCC2)c1 (stereo not drawn)	none
Cc1cc2cc(CNC(=O)C3CC3)ccc2n1C	none
CSCC[C@@H](C(=O)Nc1ccc2c(c1)OCCO2)N1Cc2ccccc2C1=O	AmpC inh no det 3.98µM[single pt active]
Cc1oc(-c2cccc(Cl)c2)nc1CN1CCC(C(=O)NCc2ccco2)CC1	LT uptake inh inconclusive
O=C(NCc1ccc(F)cc1)c1cc2n(n1)C(C(F)(F)F)CC(C1CC1)N2 (stereo not drawn)	AmpC inh no det 3.98µM[single pt active]
CC1(C)Cc2c(sc3c2c2ncnn2c2nnc(SCC(=O)NCc4ccco4)n32)CO1	LT uptake inh inconclusive
CC(C)c1ccc(C2CC(=O)N3CN(C)CSC3=C2C#N)cc1 (stereo not drawn)	AmpC inh no det 4µM[single pt active]
